In the library only some 18% were active in any assay of this set; here they are far more common.
LDHA block – qHTS assay for inhibitors of human lactate dehydrogenase | L-lactate dehydrogenase A chain (Homo sapiens), P00338 | purified LDHA, NADH/diaphorase-resazurin fluorescence; hits give low values | activity change, % (values are at about 110 or 230 µM) | 480,000 compounds, 0.15% hits | AID 1347041, 2019; in the data active = activity change below about -30%; inconclusive = mostly about -25% to -30%
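Resorufin fluorescence (ex540/em590), read at 0 and 20 min after diaphorase/resazurin addition, reports the NADH left after a 5 min room-temperature reaction of 2 nM human LDH5 with 0.06 mM NADH and 0.2 mM pyruvate.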
Gal4-VP16 FLuc – VP16 counterscreen qHTS for inhibitors of ROR gamma transcriptional activity. AID 2546, 2010. Drosophila S2 Gal4-VP16 UAS-luciferase, luminescence, 20 h. Potency, µM (series often up to 53.6 µM), actives largely listed as inhibitors. 310,000 compounds, 3.5% hits;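 note: Gal4-VP16 expression switched on by copper sulfate through the metallothionein promoter; nearly all actives have a fitted effect of over 50% in size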
DT40 TDP1 no CPT – qHTS for Inhibitors of human tyrosyl-DNA phosphodiesterase 1 (TDP1): qHTS in cells in absence of CPT; 420,000 compounds, 15% hits; AID 686978, 2013; DT40 Tdp1-/- hTDP1 cells, no CPT, ATP luminescence, 48 h; Potency, µM (top dose mostly 46.2 µM), actives largely listed as inhibitors; note: nearly all actives have a fitted effect of over 55% in size
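No-CPT arm: Tdp1-/-;hTDP1 DT40 cells (400/well) plus compounds, incubated ≥48 hr at 37 °C. Readout CellTiter-Glo luminescence.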
TDP1 cell CPT – qHTS for Inhibitors of human tyrosyl-DNA phosphodiesterase 1 (TDP1): qHTS in cells in presence of CPT; 420,000 compounds, 12% hits; AID 686979, 2013; chicken DT40 Tdp1-/-;hTDP1 cells + 20 nM CPT, ATP luminescence, 48 h; Potency, µM (titrated, usually from 46.2 µM), usual class: inhibitors; note: nearly all actives have a fitted effect of over 55% in size
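Cell growth measured by CellTiter-Glo luminescence after a minimum 48 h, 37 C compound exposure with 20 nM CPT in Tdp1-knockout DT40 cells stably expressing hTDP1, seeded 400/well; qHTS titration format.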
RORgamma inh – qHTS for inhibitors of ROR gamma transcriptional activity | Nuclear receptor ROR-gamma (Mus musculus), P51450 | Drosophila S2 Gal4-RORgamma UAS-luciferase reporter, 20 h | Potency, µM (top dose mostly 53.6 µM), actives largely listed as inhibitors | 310,000 compounds, 5.4% hits | AID 2551, 2010; note: nearly all actives have a fitted effect of over 60% in size
Target sequence (P51450 whole entry, looked up, the tested form may be a part): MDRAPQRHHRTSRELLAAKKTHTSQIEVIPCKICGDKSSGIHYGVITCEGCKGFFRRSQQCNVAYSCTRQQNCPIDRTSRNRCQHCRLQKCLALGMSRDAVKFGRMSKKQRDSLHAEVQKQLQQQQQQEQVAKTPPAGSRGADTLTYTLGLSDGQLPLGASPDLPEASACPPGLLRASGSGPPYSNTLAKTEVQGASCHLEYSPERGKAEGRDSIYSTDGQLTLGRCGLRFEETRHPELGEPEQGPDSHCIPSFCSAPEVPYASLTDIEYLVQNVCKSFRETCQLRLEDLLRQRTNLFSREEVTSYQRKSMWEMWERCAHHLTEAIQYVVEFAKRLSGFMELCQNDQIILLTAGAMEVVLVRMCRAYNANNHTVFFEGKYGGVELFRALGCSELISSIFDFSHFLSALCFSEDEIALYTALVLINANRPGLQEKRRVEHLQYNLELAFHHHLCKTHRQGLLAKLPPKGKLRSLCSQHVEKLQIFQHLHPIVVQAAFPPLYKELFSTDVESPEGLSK
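Using a luciferase readout, inhibitors were identified by reduced reporter activity in Drosophila cells coexpressing a copper-inducible Gal4–ROR gamma fusion and UAS-driven Photinus luciferase, incubated 20 hr after 700 uM copper sulfate.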
IL1B secr inh – qHTS for Inhibitors of Inflammasome Signaling: IL-1-beta AlphaLISA Primary Screen; THP-1 LPS/ATP IL-1B secretion, AlphaLISA, 16 h; hits give low values; activity change, % at 57.5 µM; 360,000 compounds, 4.7% hits; AID 743279, 2014; in the data active = activity change below about -50%; inconclusive = mostly about -30% to -49%
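THP-1 cells pretreated 1 hr with compounds (up to 57.5 uM final), then stimulated with LPS (250 ng/mL final) plus ATP (1.25 mM final); secreted IL-1B measured by AlphaLISA after 16 hr, decreased signal indicating inhibition.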
Hits are given with their value; n = inactive; u = inconclusive; x = no result shown; ! = not active in a repeat; [ ] = another dose, or the depositor's remark. Unless noted, calls come from the whole dose curve; as a rule, active = well fitted curve in the direction sought with a large enough effect; inconclusive = small, poorly fitted or top-dose-only effect, or another doubt; inactive = no such curve, though single readings can be large; an effect the other way counts as inactive or inconclusive.

SMILES | LDHA block | Gal4-VP16 FLuc | DT40 TDP1 no CPT | TDP1 cell CPT | RORgamma inh | IL1B secr inh
CC(=O)c1cc(-c2ccc(F)cc2)n(CCC(=O)Nc2nc3c(C)cccc3s2)c1C | n | x | 13µM | u | x | x
CCCn1ccc2c(OCC(=O)Nc3ccccc3OCC)cccc2c1=O | n | x | 12µM | 21µM | x | x
COc1ccc(CCNC(=O)c2nnn(-c3cc(C)cc(C)c3)c2N)cc1OC | n | n | u | 14.6µM | n | n
O=C(Nc1ccccc1-c1ccccc1)c1cc(F)c(F)cc1Cl | n | x | x | x | x | x
O=C(NC(=S)NCC1CCCO1)c1ccccc1 (stereo unspecified) | n | u | n | n | u | n
COc1ccc(Cl)cc1NC(=O)N1CC(C)Oc2ccc(C)cc21 (stereo unspecified) | n | x | x | x | x | x
CC1(C)CC(=O)C=C(c2ccc(COC(=O)/C=C/c3ccccc3)cc2)C1=O | n | x | 21µM | u | x | n
COc1ccc(-c2c(NC(=O)c3ccc([N+](=O)[O-])cc3)oc3ccccc3c2=O)cc1OC | n | x | x | x | x | x
Cc1ccc(OCc2ccc(C(=O)NCC3CCCO3)cc2)cc1C (stereo unspecified) | n | x | u | u | x | n
CCCN(C(=O)C1CSC2(C)CCC(=O)N12)c1c(N)n(Cc2ccccc2)c(=O)[nH]c1=O (stereo unspecified) | n | x | n | n | x | n
CCCc1nnc(NC(=O)NCC(O)c2ccc(F)cc2)s1 (stereo unspecified) | n | x | x | x | x | x
CC(=O)c1ccc(OC2(C)CCN(CCOc3ccc(C)cc3)C2)cc1 (stereo unspecified) | n | x | 5.8µM | 16.4µM | x | n
Cc1cc(C)nc(SCC(=O)N/N=C/c2cccc([N+](=O)[O-])c2)n1 | n | n | 23µM | 18µM | n | n
O=C(CCCN1C(=O)/C(=C\c2ccccc2)SC1=S)Nc1ccc(C(=O)O)cc1 | n | n | n | n | n | n
Cc1ccc(C)n1-c1nnc(N2CCCC(C(=O)Nc3ccccc3Br)C2)s1 (stereo unspecified) | n | x | u | u | x | x
Cc1ccc2cc(/C=C3\N=C(c4ccccc4)OC3=O)c(N3CCOCC3)nc2c1 | n | n | 18.4µM | u | n | n
Cc1ncsc1C(=O)NCc1ccccc1 | n | x | x | x | x | x
O=C1C(=Cc2ccncc2)CCCc2ccccc21 | n | x | 21µM | 23µM | x | u
COc1cccc(C(=O)Nc2nonc2-c2ccc(OC(C)C)cc2)c1 | n | x | x | x | x | x
CCc1ccc(NC(=O)CC2C(=O)N(c3ccc(Cl)cc3)C(=O)N2Cc2cccs2)cc1 (stereo unspecified) | n | x | 4.1µM | 4.6µM | x | x
Cc1ccc(/C=C/C(=O)c2c(C)nc3ccc(Cl)cc3c2-c2ccccc2)o1 | n | x | x | x | x | x
COc1ccc(CCNC(=O)c2c(C)oc3ncn(CC(C)C)c(=O)c23)cc1OC | n | x | u | n | x | x
CCN1C(=O)NC(c2c(F)cccc2Cl)C(C(=O)N2CCOCC2)=C1C (stereo unspecified) | n | x | x | x | x | x
O=C(Nc1ccccc1)OC1CCC2CC1CCC2OC(=O)Nc1ccccc1 (stereo unspecified) | n | u | 12µM | 13µM | u | u
CCOC(=O)c1c(S(=O)(=O)N2CCC(C(=O)N3CCN(c4cc(C)ccc4C)CC3)CC2)c(C)n(C)c1C | n | x | 23.1µM | u | x | x
SMILES | LDHA block | Gal4-VP16 FLuc | DT40 TDP1 no CPT | TDP1 cell CPT | RORgamma inh | IL1B secr inh
O=C(NCC(=O)N1CCN(Cc2c(F)cccc2Cl)CC1)c1cccc(Cl)c1 | n | x | 16µM | 6.5µM | x | n
O=C(N/N=C\c1cc2c(cc1Cl)OCO2)c1cccs1 | n | u | u | u | n | n
CCOC(=O)C1CCCN(S(=O)(=O)c2cc(OCC(=O)NC3CCCCC3)c(C)cc2Cl)C1 (stereo unspecified) | n | n | 18µM | 18µM | n | n
COc1cccc(Nc2nc3ccccc3n2C(C)C)c1 | n | n | n | n | n | n
Cc1nn(-c2ccccn2)c(N)c1N=O | n | u | n | n | 11µM | n
COc1ccc(Cn2c(=O)n(-c3ccc(C)cc3)c(=O)c3c2c2cc(C)ccc2n3C)cc1 | n | x | n | n | x | x
NC(=O)CSc1cn(Cc2ccc(F)cc2)c2ccccc12 | n | n | u | u | n | n
CCC1CCCCN1S(=O)(=O)c1ccc(C(=O)Nc2nnc(-c3cccs3)o2)cc1 (stereo unspecified) | n | 0.316µM | 6.31µM | 6.31µM | 0.316µM | n
CC1(c2ccc3ccccc3c2)NC(=O)N(CC(=O)N2CCN(c3ccccc3O)CC2)C1=O (stereo unspecified) | n | n | 13µM | u | u | n
O=C(CCC(=O)N1CCSc2ccccc21)NCc1ccccc1Cl | n | x | u | 10.3µM | x | x
CCn1c(COc2ccc(OC)cc2)nnc1SC(C)C(=O)Nc1ccc2c(c1)OCO2 (stereo unspecified) | n | x | x | x | x | x
CCOC(=O)c1c(N)sc(N)c1C(=O)OCC | n | n | 5.17µM | 4.61µM | n | -71.0
COc1ccc2oc(=O)c(-c3nc(-c4ccccn4)no3)cc2c1 | n | x | x | x | x | x
Cc1sc2ncnc(NCCN3CCOCC3)c2c1C | n | n | 18µM | 13µM | n | n
Cc1ccsc1C=Nc1ccc(C23CC4CC(CC(C4)C2)C3)cc1 | n | x | x | x | x | x
CCOc1ccc(/C=C2\SC(N3CCCCC3)=NC2=O)cc1 | n | n | 2.9µM | 6.5µM | n | n
c1cc2c3c(cccc3c1)/C(=N/OCC1CO1)C2 (stereo unspecified) | -31 | x | x | x | x | x
COc1ccc(CCNC(=O)C(=O)NCc2n[nH]c(=O)c3ccccc23)cc1OC | n | x | x | x | x | x
Cc1ccc(Nc2sc(C(=O)c3ccccc3)c(N)c2S(=O)(=O)c2ccccc2)c(C)c1 | n | x | 15µM | u | x | x
CCc1c(C)sc2c1CCN(C(=O)Nc1cc(C)ccc1C)C2c1ccc(OC)cc1 (stereo unspecified) | n | x | 26µM | u | x | x
Cc1cc(C)c(S(=O)(=O)n2cc3c(=O)n(C)c(=O)n(C)c3n2)cc1C | n | x | x | x | x | x
O=C(NCc1ccc2c(c1)CCN2C(=O)c1ccccc1)c1ccco1 | n | x | u | u | x | x
Cc1ccc(NCC(=O)N/N=C/c2ccc(C(=O)O)cc2)cc1 | n | n | n | n | n | n
Cc1ccc(-n2nnnc2SCC(=O)Nc2cc(C)nn2-c2ccccc2)cc1 | n | x | x | x | x | x
